Experimental data taken from PubChem BioAssay (NCI).
This is part of a sample that, as a whole, favours compounds with a hit. Of some 83,000 tested, about 20% had one in any assay.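 Note: values are percent growth. 100 is the growth of untreated cells, values between 100 and 0 indicate rising inhibition; between -100 and 0 indicates cell death.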 Values without a mark were called inactive. The source made the active and inactive calls. How the source made its calls: active means growth percent below 10; inactive means the rest.

What was measured:
Assay in all cases: NCI-60 one-dose screen, 48 h (100 = growth as untreated, 0 = no growth, -100 = all killed)
Conditions in all cases: 10 µM unless noted
[1] = tested on: SK-MEL-2 melanoma
[2] = tested on: EKVX NSCLC
[3] = tested on: SN12C renal
[4] = tested on: UO-31 renal
[5] = tested on: TK-10 renal
[6] = tested on: ACHN renal
[7] = tested on: CAKI-1 renal
[8] = tested on: A498 renal
[9] = tested on: CCRF-CEM leukemia
[10] = tested on: MOLT-4 leukemia

With `COC(=O)c1c2c(c[n+]([O-])c1C)C(=O)C(NCc1ccccc1)=CC2=O` the growth [1] was -44.4% (active), the growth [2] was -45.1% (active) and the growth [3] was -78.9% (active). The growth [4] was -14.8% (active), the growth [5] was 39% and the growth [6] was -18.4% (active). The growth [7] was 3.84% (active), the growth [8] was -4.89% (active) and the growth [9] was 2.92% (active). The growth [10] was -29.4% (active).

Compound `Cc1nc(-c2ccccc2)cc2c(O)c(C(=O)NN)[nH]c(=O)c12` has a growth [1] of 93.3%, a growth [2] of 111% and a growth [3] of 90.9%. It also gave a growth [4] of 97.4%, a growth [5] of 161% and a growth [6] of 109%. The growth [7] was 114%, the growth [8] was 100% and the growth [9] was 95.1%. For the same compound, the growth [10] was 102%.

With `C=C(C)[C@@H]1CC[C@]2(C(=O)NCCNCCN)CC[C@]3(C)[C@H](CC[C@@H]4[C@@]5(C)C/C(=C/c6ccncc6)C(=O)C(C)(C)[C@@H]5CC[C@]43C)[C@@H]12` the growth [1] was 108%, the growth [2] was 92.2% and the growth [3] was 96.5%. For the same compound, the growth [4] was 83.5%, the growth [5] was 118% and the growth [6] was 100%. For the same compound, the growth [7] was 85.6%, the growth [8] was 95.7% and the growth [9] was 97.1%. The growth [10] was 82.9%.

`CCn1c(SCC(=O)c2ccc(Br)cc2)nnc1-c1ccncc1` showed a growth [1] of 104%, a growth [2] of 102% and a growth [3] of 107%. The growth [4] was 91.4%, the growth [5] was 116% and the growth [6] was 109%. It also gave a growth [7] of 95.6%, a growth [8] of 91.1% and a growth [9] of 108%. It also gave a growth [10] of 101%.

Compound `C[C@]12C=CC(=O)C=C1CCC1C2[C@@H](O)C[C@@]2(C)C1CC[C@]2(O)C(=O)COC(=O)CCC(=O)O` (stereo not given in full) has a growth [1] of 117%, a growth [2] of 74.2% and a growth [3] of 74.2%. It also gave a growth [4] of 92.2%, a growth [5] of 116% and a growth [6] of 102%. It also gave a growth [7] of 82.5%, a growth [8] of 89.2% and a growth [9] of 60.9%. It also gave a growth [10] of 100%.

In the case of `O=C1c2cc(Cl)ccc2S(=O)(=O)c2c(NCCCNCCO)nc3ccccc3c21`, the growth [1] is reported as 23%, the growth [2] is reported as 33.2% and the growth [3] is reported as -46% (active). The growth [4] was -94.4% (active), the growth [5] was -79.6% (active) and the growth [6] was -99.9% (active). For the same compound, the growth [7] was 6.57% (active), the growth [8] was 57.3% and the growth [9] was -22.2% (active). For the same compound, the growth [10] was -19% (active).

`N=C(N)c1ccc(-c2ccc(-c3ccc(F)cc3)o2)o1` showed a growth [1] of 35.6%, a growth [2] of 47.5% and a growth [3] of 37.4%. It also gave a growth [4] of 15.5%, a growth [5] of 49.9% and a growth [6] of 27.2%. For the same compound, the growth [7] was 31.3%, the growth [8] was 37.1% and the growth [9] was 2.36% (active). For the same compound, the growth [10] was 8.09% (active).

With `O=S(=O)(Nc1cc(Br)c(O)c2ccccc12)c1ccc(F)cc1` the growth [1] was 87.8%, the growth [2] was 109% and the growth [3] was 49.3%. The growth [4] was 48.5%, the growth [5] was 123% and the growth [6] was 71.2%. It also gave a growth [7] of 80.5%, a growth [8] of 89.9% and a growth [9] of 11%. The growth [10] was -40.3% (active).

Compound `O=C1c2c(c3c4ccccc4[nH]c3c3ccc4ccccc4c23)C(=O)N1CCN1CCCCC1` has a growth [1] of 90.5%, a growth [2] of 75.5% and a growth [3] of 22.6%. It also gave a growth [4] of 39.7%, a growth [5] of 87.4% and a growth [6] of 12.7%. The growth [7] was 24.7%, the growth [8] was 45.7% and the growth [9] was 3.2% (active). The growth [10] was 7.16% (active).

With `c1cc2[nH]ncc2cc1-c1nc2ccc3[nH]ncc3c2c2c1CCCC2` the growth [1] was -48.7% (active), the growth [2] was 17.8% and the growth [3] was 20.6%. For the same compound, the growth [4] was -0.203% (active), the growth [5] was 8.08% (active) and the growth [6] was 9.47% (active). The growth [7] was 9.5% (active), the growth [8] was -1.43% (active) and the growth [9] was 9.05% (active). For the same compound, the growth [10] was -6.76% (active).

`COc1ccc2[nH]cc(C(c3cc(F)cc(F)c3)c3c[nH]c4ccc(OC)cc34)c2c1` gave a growth [1] of 62.5%, a growth [2] of 88.4% and a growth [3] of 87.3%. For the same compound, the growth [4] was 44.2%, the growth [5] was 124% and the growth [6] was 82.9%. The growth [7] was 101%, the growth [8] was 77.8% and the growth [9] was 60.1%. The growth [10] was 37.4%.

With `COC(=O)c1c2c(c(C)[n+]([O-])c1C)C(=O)C=C(NCc1ccc(Br)cc1)C2=O` the growth [1] was -54% (active), the growth [2] was -85.3% (active) and the growth [3] was -77.7% (active). The growth [4] was -85.8% (active), the growth [5] was 2.5% (active) and the growth [6] was -73.2% (active). For the same compound, the growth [7] was -25.7% (active), the growth [8] was -86.4% (active) and the growth [9] was -12.6% (active). The growth [10] was -21.7% (active).

`COC(=O)c1c2c(c(C)[n+]([O-])c1C)C(=O)C(NCc1ccc(Cl)cc1)=CC2=O` gave a growth [1] of 83.4%, a growth [2] of 70.9% and a growth [3] of 38%. For the same compound, the growth [4] was 79%, the growth [5] was 111% and the growth [6] was 67.5%. For the same compound, the growth [7] was 76.3%, the growth [8] was 88.2% and the growth [9] was 58%. It also gave a growth [10] of 72.8%.

`Clc1ccc(Sc2cnc(-c3ccccc3)o2)cc1` showed a growth [1] of 100%, a growth [2] of 98.5% and a growth [3] of 101%. The growth [4] was 78.4%, the growth [5] was 85.1% and the growth [6] was 99.7%. It also gave a growth [7] of 90.2%, a growth [8] of 63.5% and a growth [9] of 99.2%. It also gave a growth [10] of 100%.

Compound `O=C(NCCCN1CCOCC1)c1cccc(N2C(=O)/C(=C/c3ccc(F)cc3)SC2=S)c1` has a growth [1] of 109%, a growth [2] of 88.5% and a growth [3] of 93.6%. It also gave a growth [4] of 70.7%, a growth [5] of 100% and a growth [6] of 87.2%. The growth [7] was 81.2%, the growth [8] was 51.6% and the growth [9] was 108%. For the same compound, the growth [10] was 111%.

With `O=S(=O)(NCCNc1nccc(-c2c(-c3cccc(F)c3)nc3occn23)n1)c1ccc(Br)cc1` the growth [1] was 103%, the growth [2] was 89.5% and the growth [3] was 78.7%. The growth [4] was 64%, the growth [5] was 103% and the growth [6] was 62%. For the same compound, the growth [7] was 70.5%, the growth [8] was 81.3% and the growth [9] was 60.3%. It also gave a growth [10] of 82.5%.

`CCC(C)N(c1ccc(Cl)cc1)c1nc(-c2ccc(Br)cc2)cs1` (stereo not given) showed a growth [1] of 105%, a growth [2] of 80.2% and a growth [3] of 99.2%. It also gave a growth [4] of 81.3%, a growth [5] of 131% and a growth [6] of 96.4%. The growth [7] was 70.9%, the growth [8] was 94.7% and the growth [9] was 81.7%. For the same compound, the growth [10] was 82.7%.

For `C[C@H](NC(=O)[C@@H](C)N)[C@H](Oc1ccc2c(cnn2-c2ccc(F)cc2)c1)c1ccc2c(c1)OCCO2`, the growth [1] was 65.8%, the growth [2] was 43.5% and the growth [3] was 42.6%. It also gave a growth [4] of 18.5%, a growth [5] of 70.5% and a growth [6] of 59%. For the same compound, the growth [7] was 20.4%, the growth [8] was 91.2% and the growth [9] was 15.5%. For the same compound, the growth [10] was 8.43% (active).

`CC(C)(C)n1cc(-c2ccnc(NCCNS(=O)(=O)c3cccc(F)c3)c2)c(-c2ccccc2)n1` showed a growth [1] of 105%, a growth [2] of 70.6% and a growth [3] of 90.1%. The growth [4] was 67%, the growth [5] was 105% and the growth [6] was 99.5%. It also gave a growth [7] of 90.4%, a growth [8] of 27.1% and a growth [9] of 93.8%. The growth [10] was 74.4%.

`CCN(C(=O)N1CCN(c2cc3c(cc2F)c(=O)c(C(=O)O)cn3C2CC2)CC1)c1nc(-c2ccc(Cl)cc2)cs1` was tested, and the growth [1] was 9.44% (active), the growth [2] was 16.9% and the growth [3] was 3.28% (active). The growth [4] was 5.03% (active), the growth [5] was 28.4% and the growth [6] was -12.2% (active). The growth [7] was 6.12% (active), the growth [8] was 3.1% (active) and the growth [9] was 20.7%. The growth [10] was 5.81% (active).

Work on `O=C(c1cc2ccccc2o1)c1nn(-c2ccccc2)/c(=N/N=Cc2cn(-c3ccccc3)nc2-c2cc3ccccc3oc2=O)s1` yielded a growth [1] of 100%, a growth [2] of 92.7% and a growth [3] of 113%. For the same compound, the growth [4] was 68.5%, the growth [5] was 107% and the growth [6] was 102%. For the same compound, the growth [7] was 79.1%, the growth [8] was 116% and the growth [9] was 92.8%. For the same compound, the growth [10] was 93.3%.

`C=C(CNCCc1ccc(O)cc1)[C@@H]1CC[C@]2(CO)CC[C@]3(C)[C@H](CC[C@@H]4[C@@]5(C)CCC(NCCO)C(C)(C)[C@@H]5CC[C@]43C)[C@@H]12` (stereo not given in full) was tested, and the growth [1] was -81% (active), the growth [2] was -52.1% (active) and the growth [3] was -70.3% (active). The growth [4] was -96.1% (active), the growth [5] was -80.6% (active) and the growth [6] was -60.8% (active). For the same compound, the growth [7] was -77.2% (active), the growth [8] was 69.3% and the growth [9] was -19.7% (active). The growth [10] was -19.2% (active).

Compound `O=C(Cn1c(=O)sc2ccccc21)NNS(=O)(=O)c1ccccc1[N+](=O)[O-]` has a growth [1] of 103%, a growth [2] of 98.5% and a growth [3] of 109%. It also gave a growth [4] of 86.1%, a growth [5] of 104% and a growth [6] of 101%. The growth [7] was 85.2%, the growth [8] was 110% and the growth [9] was 102%. It also gave a growth [10] of 101%.

`COC(=O)CCC(=O)C(=O)OC` was tested, and the growth [1] was -34.9% [10 mM] (active), the growth [2] was 23.7% [10 mM] and the growth [3] was 0.923% [10 mM] (active). The growth [4] was -9.29% [10 mM] (active), the growth [5] was -8.5% [10 mM] (active) and the growth [6] was 6.94% [10 mM] (active). For the same compound, the growth [7] was 10.2% [10 mM], the growth [8] was -72.8% [10 mM] (active) and the growth [9] was -7.36% [10 mM] (active). The growth [10] was -11.4% [10 mM] (active).

Work on `COc1ccc(-c2nnc(-c3ccc4c(c3)nc(-c3ccncc3)n4C3CCCCC3)o2)cc1` yielded a growth [1] of 77.3%, a growth [2] of 64% and a growth [3] of 83.8%. The growth [4] was 38.3%, the growth [5] was 75% and the growth [6] was 89.2%. It also gave a growth [7] of 89.7%, a growth [8] of 73.9% and a growth [9] of 55.5%. For the same compound, the growth [10] was 44.3%.

With `O=C(O)c1[nH]c(=O)[nH]c(=O)c1[N+](=O)[O-]` the growth [1] was 158%, the growth [2] was 119% and the growth [3] was 108%. The growth [4] was 96.3%, the growth [5] was 119% and the growth [6] was 102%. For the same compound, the growth [7] was 95.2%, the growth [8] was 118% and the growth [9] was 113%. For the same compound, the growth [10] was 77.4%.
